Compound activity: PubChem BioAssay, several laboratories
The list is not random: actives were taken first. Their share in the collection is about 32%.
CYP2C9 activ – activators of human CYP2C9. recombinant CYP2C9, luciferin-H conversion, luminescence; active compounds read high; factor 1 = untreated enzyme, 0 = blocked. activation factor at 5 µM. P11712. 1.4% of 96,000 active;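 active = activation factor of 2 or more for CYP2C9 at a 5 µM dose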
CYP2C9 inhib – inhibitors of human CYP2C9; CYP2C9 Supersomes, luciferin-H conversion, luminescence; inhibition, % at 5 µM; 20% of 96,000 active; AID 777;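 active = blocking of liver enzyme CYP2C9 beyond about 50% at 5 µM, limit read from the data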
CYP2C19 activ – activators of human cytochrome P450 2C19. P33261. recombinant CYP2C19, luciferin-H EGE luminescence; active compounds read high; 0 = fully inhibited enzyme, 1 = untreated enzyme. activation factor at 5 µM. 96,000 tested, under 10 active;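 active = activation factor of at least 2 at 5 µM in the primary screen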
Target sequence (P33261 whole entry, looked up): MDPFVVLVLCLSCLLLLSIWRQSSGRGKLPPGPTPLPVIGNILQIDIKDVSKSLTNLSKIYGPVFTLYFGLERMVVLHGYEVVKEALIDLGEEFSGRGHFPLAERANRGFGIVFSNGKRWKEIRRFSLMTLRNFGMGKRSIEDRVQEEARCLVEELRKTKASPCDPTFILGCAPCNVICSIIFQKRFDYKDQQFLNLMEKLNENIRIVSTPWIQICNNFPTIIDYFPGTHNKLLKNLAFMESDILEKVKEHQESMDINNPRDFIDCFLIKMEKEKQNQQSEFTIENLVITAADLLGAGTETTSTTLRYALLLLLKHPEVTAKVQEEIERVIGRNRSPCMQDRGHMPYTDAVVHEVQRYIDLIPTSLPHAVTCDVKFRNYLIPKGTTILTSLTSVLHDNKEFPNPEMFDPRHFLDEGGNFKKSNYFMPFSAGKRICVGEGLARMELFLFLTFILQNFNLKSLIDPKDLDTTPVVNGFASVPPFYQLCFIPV
CYP2C19 inhib – inhibitors of human CYP2C19. CYP2C19 Supersomes, luciferin-H EGE luminescence, 30 min. AID 778. inhibition, % at 5 µM. 21% of 96,000 active;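 active = CYP2C19 inhibition above a set limit at 5 µM in the primary screen, cut at about 50% in these data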
PostGolgi yeast – growth inhibition of a yeast mutant, post-Golgi transport screen; inhibition, % at 10 µM; AID 739; post-Golgi transport phenotypic cell assay; 0.9% of 98,000 active;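 also: yeast cells grown in 1536-well plates; yeast grown about 18 h at 30C before absorbance read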
PostGolgi ctrl – yeast control strain growth, post-Golgi counter-screen; efflux-deficient yeast background strain, growth absorbance A615, 16 h; inhibition, % at 10 µM; 5% of 98,000 active; AID 738
Numbers stand for hits; . = inactive; / = no result given. Rule as the data show it, unless noted: active = inhibition above about 30%; inactive = the rest.

SMILES	CYP2C9 activ	CYP2C9 inhib	CYP2C19 activ	CYP2C19 inhib	PostGolgi yeast	PostGolgi ctrl
O=S(=O)(NCc1ccc(F)cc1)c1ccc2c(c1)OCCO2	2	.	.	60	.	.
COc1ccc(C2C3=C(CC(C)(C)CC3=O)Nc3c2c(=O)[nH]c2nc(C)nn32)cc1 (configuration not stated)	.	.	.	.	.	.
Cn1c(=O)n(Cc2ccccc2F)c2ccccc21	.	.	.	70	.	.
COc1cccc(OCCn2ccnc2)c1	/	/	/	/	.	.
Cc1cc(C)c(C(=O)OCCNC(=O)c2cccnc2)cc1C	.	71	.	74	.	.
CCN(CC)S(=O)(=O)c1cc([N+](=O)[O-])ccc1NNC(=O)Nc1ccc(F)cc1	.	.	.	.	.	.
Cc1nnc(SCC(=O)n2c3c(c4ccccc42)CCCC3)s1	.	.	.	.	.	.
CC1CCN(S(=O)(=O)c2ccc(NC(=O)Cn3nnc(-c4ccccc4F)n3)cc2)CC1	.	80	.	.	.	.
COc1ccc(C(=O)Nc2cccc(C(C)=O)c2)c(OC)c1OC	.	.	.	63	.	.
COc1ccc(-c2nnc(SCC(=O)Nc3cc(F)ccc3C)o2)cc1	.	.	.	54	.	.
Cc1nc(N2CCN(c3ccccc3)CC2)nc2c1C(=O)CC(C)C2 (configuration not stated)	.	.	.	.	.	37
COc1ccc(S(=O)(=O)N(C)CC(=O)Nc2cccc(C(C)=O)c2)cc1C	.	.	.	.	.	.
CC1=C(C(=O)OC(C)C)C(c2ccco2)NC(=O)N1 (configuration not stated)	.	.	.	.	.	.
CSc1nc(-c2ccccc2)[nH]c(=S)c1C(C)=O	.	55	.	.	.	.
COc1ccc(Br)cc1C(=O)NCc1cccnc1	.	.	.	56	.	.
CCOC(=O)Nc1ccc(S(=O)(=O)N2CCOCC2)cc1	.	.	.	.	.	.
Cc1nc(NCCc2ccc(S(N)(=O)=O)cc2)c2c(C)c(C)sc2n1	.	.	.	.	.	.
Cc1nn(-c2ccccc2)c(C)c1C(=O)OCC(=O)Nc1ccc2c(c1)OCO2	.	89	.	95	.	.
COCCNC(=O)CS(=O)Cc1nc(-c2ccc(OC)cc2)oc1C (configuration not stated)	.	.	.	.	.	.
Cc1csc(SCC(=O)Nc2ccccn2)n1	.	.	.	.	.	.
Cc1cccc(C(=O)NNC2=C(C(=O)C(F)(F)F)CCC2)c1O	.	94	.	.	.	.
Cn1nnnc1SCCNCC#Cc1ccccc1	.	.	.	85.3	.	.
CCOC(=O)N1CCN(C(=O)c2cn(CC)c3cc(N4CCN(C)CC4)c(F)cc3c2=O)CC1	/	/	/	/	.	.
CC(C)n1c(NCc2nc3ccccc3n2C)nc2ccccc21	.	54	.	84	.	.
C=CCN1C(=O)/C(=C2/Sc3ccccc3N2C)SC1=Nc1ccccc1C	.	55.5	.	.	.	.
SMILES	CYP2C9 activ	CYP2C9 inhib	CYP2C19 activ	CYP2C19 inhib	PostGolgi yeast	PostGolgi ctrl
CCOC(=O)C1=C(N)Oc2cc(C)oc(=O)c2C1c1cccnc1 (configuration not stated)	.	63	.	60	.	.
CCOC(=O)C1=C(C)NC(SC(C)=O)=NC1c1ccc(OC(C)=O)c(OC)c1 (configuration not stated)	.	62	.	90	.	.
C=CCn1c(SCC(=O)NCC(=O)OCC)nnc1-c1ccccn1	.	.	.	.	.	.
COc1cc(CNCc2ccccn2)ccc1OCc1c(Cl)cccc1Cl	.	.	.	68.7	.	.
O=C(Nc1ccc(Cl)c(Cl)c1)OCc1cccnc1	.	.	.	64	.	.
Cc1ccc(Cn2c(=O)c3c(nc4n3CCCN4Cc3ccccc3)n(C)c2=O)cc1	.	.	.	.	.	38.5
Cc1ccc2c(COC(=O)c3cnc(C)cn3)cc(=O)oc2c1	.	.	.	.	/	/
CCN(CC)C(=O)CN(c1ccc2c(c1)OCO2)S(C)(=O)=O	.	.	.	.	.	.
Cc1nc(CSc2ccc(Cl)cc2)cc(NCc2ccccc2)n1	.	91	.	85	.	.
CC(C1CC1)N(C(=O)c1ccccc1O)c1ccccc1 (configuration not stated)	.	.	.	80.2	.	.
Cn1c(SCC(=O)NCc2ccccc2)nnc1C1CC1	.	.	.	.	.	.
CC(=O)NCc1nc2ccccc2n1C(C)C	.	.	.	.	.	.
CCOC(=O)c1c(NC(=O)CC2Nc3cc(C)c(C)cc3NC2=O)sc(C)c1C (configuration not stated)	.	68.6	.	.	.	.
CCN1CCN(CC(=O)n2c3c(c4ccccc42)CC(C)CC3)CC1 (configuration not stated)	.	.	.	51	.	.
CCc1ccccc1N(CC(=O)O)S(C)(=O)=O	.	.	.	.	.	.
O=C(NCCNc1ccc([N+](=O)[O-])cc1C(F)(F)F)c1ccccc1F	.	.	.	91.5	.	.
CCSc1nnc(NC(=O)CC)s1	.	.	.	.	.	.
O=C(CSCCO)Nc1cc(C(F)(F)F)ccc1Cl	.	.	.	.	.	.
CCc1nc(C)cn1S(=O)(=O)c1cc(C)c(OC)cc1C	.	.	.	62	.	.
Cc1ccc(-n2nc(-c3cccs3)cc2C(=O)NCC2CCCO2)c(C)c1 (configuration not stated)	.	89.8	.	64.8	.	.
CCOC(=O)Cc1nnc(NC(=O)COc2ccc(OC)cc2)s1	.	61	.	.	.	.
COc1ccc(CC(=O)Nc2nc3ccc(F)cc3s2)cc1S(=O)(=O)N1CCOCC1	.	74.9	.	75.4	.	.
CCOC(=O)C(C)Sc1cc(CS(=O)(=O)c2ccccc2)nc(-c2ccccc2)n1 (configuration not stated)	.	96	.	77	.	.
C=CCn1c(NC(=O)c2ccc(C)cc2)c(C#N)sc1=N	.	.	.	.	.	.
CCOC(=O)CN1C(=O)c2ccccc2C1=O	.	.	.	.	.	.
SMILES	CYP2C9 activ	CYP2C9 inhib	CYP2C19 activ	CYP2C19 inhib	PostGolgi yeast	PostGolgi ctrl
Cc1nn(C)c(C)c1S(=O)(=O)N1CCCC(C(=O)NCC2COc3ccccc3O2)C1 (configuration not stated)	.	.	.	.	.	.
O=C(O)C1CC(O)CN1C(=O)c1ccco1 (configuration not stated)	.	.	.	.	.	.
COc1cc(C2=NOC(C(=O)N3CCCc4ccccc43)C2)cc(OC)c1OC (configuration not stated)	.	.	.	.	.	.
Cc1cccc(NC(=O)C2CCN(c3nc(C)cc(C)n3)CC2)c1	.	.	.	.	.	.
O=C1c2ccccc2C(=O)N1CCC(c1ccc(F)cc1)c1ccco1 (configuration not stated)	.	.	.	.	.	.
COc1ccc(OC)c(C2=Nn3c(nnc3-c3cccc(OC(C)C)c3)SC2)c1	.	.	.	.	.	.
Cc1ccc(C)c(NC(=O)CN2C(=O)CNC2=O)c1	.	.	.	.	.	.
Cc1nnc(SCC(=O)Nc2ncc(Cc3ccc(F)cc3)s2)n1N	.	.	.	.	.	.
NC(=O)C1CC(O)CN1c1nc(CN2CCOCC2)nc2scc(-c3ccccc3)c12 (configuration not stated)	.	.	.	.	.	.
